The text below walks through data of publication PMC11006913.

Numbering of substitutions follows the chain as printed.

Common to all, as to assay: PBM; 200 nM protein, PBS
Common to all, as to conditions: dsDNA, one strand shown

Assay [1] has as its target HOXB4 (Homo sapiens, UniProt P17483 148-234).
In assay [2] the target is T1, VENTX (Homo sapiens, UniProt O95231 78-163, R121Q).
T1 sequence: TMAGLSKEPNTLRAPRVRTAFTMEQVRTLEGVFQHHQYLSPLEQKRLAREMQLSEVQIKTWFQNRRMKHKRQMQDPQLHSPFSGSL

The target of assay [3] is T2, VENTX (Homo sapiens, UniProt O95231 78-163).
T2 sequence: T1 sequence with Q44R

The target of assay [4] is HOXA7 (Homo sapiens, UniProt P31268 116-202).
Chain of HOXA7 (Homo sapiens, UniProt P31268 116-202) (P31268 116-202): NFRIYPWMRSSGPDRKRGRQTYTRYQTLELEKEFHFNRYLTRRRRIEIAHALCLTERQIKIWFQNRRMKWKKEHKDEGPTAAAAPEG
Assay [5] addresses T3, VENTX (Homo sapiens, UniProt O95231 78-163, Y115F).
T3 sequence: T1 sequence with Y38F, Q44R

Assay [6] has as its target HOXB4 (Homo sapiens, UniProt P17483 148-234, V174I).
Assay [7] concerns the target HOXA7 (Homo sapiens, UniProt P31268 116-202, W177C).
For assay [8], the target named is HOXA4 (Homo sapiens, UniProt Q00056 201-287, W262R).
Chain of HOXA4 (Homo sapiens, UniProt Q00056 201-287, W262R) (Q00056 201-287 W262R): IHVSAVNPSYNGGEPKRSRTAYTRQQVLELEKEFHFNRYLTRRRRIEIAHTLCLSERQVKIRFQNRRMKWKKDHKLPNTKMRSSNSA
The target in assay [9] is HOXA2 (Homo sapiens, UniProt O43364 129-215, R185T).
Chain of HOXA2 (Homo sapiens, UniProt O43364 129-215, R185T) (O43364 129-215 R185T): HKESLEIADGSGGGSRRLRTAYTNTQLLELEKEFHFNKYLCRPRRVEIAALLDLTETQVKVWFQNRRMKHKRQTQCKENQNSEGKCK
Assay [10] addresses HOXA4 (Homo sapiens, UniProt Q00056 201-287, R217L).
Assay [11] concerns the target HOXA2 (Homo sapiens, UniProt O43364 129-215, R185K).
Assay [12] deals with HOXA4 (Homo sapiens, UniProt Q00056 201-287).
Chain of HOXA4 (Homo sapiens, UniProt Q00056 201-287) (Q00056 201-287): as the sequence (Q00056 201-287 W262R) above, with R62W counted along it
In assay [13] the target is VAX1 (Homo sapiens, UniProt Q5SQQ9 86-172).
Chain of VAX1 (Homo sapiens, UniProt Q5SQQ9 86-172) (Q5SQQ9 86-172): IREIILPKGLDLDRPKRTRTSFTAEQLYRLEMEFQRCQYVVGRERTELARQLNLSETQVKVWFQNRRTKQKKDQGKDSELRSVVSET
Assay [14] has as its target VAX1 (Homo sapiens, UniProt Q5SQQ9 86-172, T142I).
In assay [15] the target is HOXA2 (Homo sapiens, UniProt O43364 129-215, Y150S).
Chain of HOXA2 (Homo sapiens, UniProt O43364 129-215, Y150S) (O43364 129-215 Y150S): as the sequence (O43364 129-215 R185T) above, with Y22S, T57R counted along it
The target of assay [16] is HOXA4 (Homo sapiens, UniProt Q00056 201-287, W262F).
Chain of HOXA4 (Homo sapiens, UniProt Q00056 201-287, W262F) (Q00056 201-287 W262F): as the sequence (Q00056 201-287 W262R) above, with R62F counted along it
The target in assay [17] is HOXA2 (Homo sapiens, UniProt O43364 129-215).
Chain of HOXA2 (Homo sapiens, UniProt O43364 129-215) (O43364 129-215): as the sequence (O43364 129-215 R185T) above, with T57R counted along it
Assay [18] has as its target VAX1 (Homo sapiens, UniProt Q5SQQ9 86-172, K157R).
The target of assay [19] is HOXB6 (Homo sapiens, UniProt P17509 132-218, K202E).
Chain of HOXB6 (Homo sapiens, UniProt P17509 132-218, K202E) (P17509 132-218 K202E): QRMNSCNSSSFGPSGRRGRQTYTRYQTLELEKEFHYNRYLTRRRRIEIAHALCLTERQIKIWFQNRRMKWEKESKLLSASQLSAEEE
The target of assay [20] is HOXB6 (Homo sapiens, UniProt P17509 132-218).
Chain of HOXB6 (Homo sapiens, UniProt P17509 132-218) (P17509 132-218): as the sequence (P17509 132-218 K202E) above, with E71K counted along it

Chain of HOXB4 (Homo sapiens, UniProt P17483 148-234, V174I) (P17483 148-234 V174I): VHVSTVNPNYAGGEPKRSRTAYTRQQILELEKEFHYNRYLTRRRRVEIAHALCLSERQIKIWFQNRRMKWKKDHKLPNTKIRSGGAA
Chain of HOXB4 (Homo sapiens, UniProt P17483 148-234) (P17483 148-234): as the sequence (P17483 148-234 V174I) above, with I27V counted along it
Chain of HOXA2 (Homo sapiens, UniProt O43364 129-215, R185K) (O43364 129-215 R185K): as the sequence (O43364 129-215 R185T) above, with T57K counted along it
Chain of HOXA4 (Homo sapiens, UniProt Q00056 201-287, R217L) (Q00056 201-287 R217L): as the sequence (Q00056 201-287 W262R) above, with R17L, R62W counted along it
Chain of VAX1 (Homo sapiens, UniProt Q5SQQ9 86-172, T142I) (Q5SQQ9 86-172 T142I): as the sequence (Q5SQQ9 86-172) above, with T57I counted along it
Chain of VAX1 (Homo sapiens, UniProt Q5SQQ9 86-172, K157R) (Q5SQQ9 86-172 K157R): as the sequence (Q5SQQ9 86-172) above, with K72R counted along it
Chain of HOXA7 (Homo sapiens, UniProt P31268 116-202, W177C) (P31268 116-202 W177C): as the sequence (P31268 116-202) above, with W62C counted along it

GACCAGGC: the binding signal with HOXB4 [1] was 7.9 upbm affinity estimate (log intensity, higher = more binding, comparable within an allelic series); with VENTX [2], 8.15 upbm affinity estimate (log intensity, higher = more binding, comparable within an allelic series); with VENTX [3], 8.13 upbm affinity estimate (log intensity, higher = more binding, comparable within an allelic series); with HOXA7 [4], 8.38 upbm affinity estimate (log intensity, higher = more binding, comparable within an allelic series); in the assay with VENTX [5], 8.13 upbm affinity estimate (log intensity, higher = more binding, comparable within an allelic series); with HOXB4 [6] it was 7.99 upbm affinity estimate (log intensity, higher = more binding, comparable within an allelic series). The binding signal with HOXA7 [7] was 8.39 upbm affinity estimate (log intensity, higher = more binding, comparable within an allelic series).
As for ACTCATTA, the binding signal with HOXB4 [1] is 13 upbm affinity estimate (log intensity, higher = more binding, comparable within an allelic series); with VENTX [2], 11.6 upbm affinity estimate (log intensity, higher = more binding, comparable within an allelic series); in the assay with HOXA4 [8], 10.7 upbm affinity estimate (log intensity, higher = more binding, comparable within an allelic series); with VENTX [3], 12.4 upbm affinity estimate (log intensity, higher = more binding, comparable within an allelic series); with VENTX [5] it was 11.7 upbm affinity estimate (log intensity, higher = more binding, comparable within an allelic series); in the assay with HOXA2 [9], 13 upbm affinity estimate (log intensity, higher = more binding, comparable within an allelic series). For the same sequence, the binding signal with HOXA4 [10] is 12.1 upbm affinity estimate (log intensity, higher = more binding, comparable within an allelic series); with HOXB4 [6], 13.6 upbm affinity estimate (log intensity, higher = more binding, comparable within an allelic series); in the assay with HOXA2 [11] it was 13.5 upbm affinity estimate (log intensity, higher = more binding, comparable within an allelic series); with HOXA4 [12], 13.8 upbm affinity estimate (log intensity, higher = more binding, comparable within an allelic series); with VAX1 [13], 13.2 upbm affinity estimate (log intensity, higher = more binding, comparable within an allelic series); in the assay with VAX1 [14], 13.1 upbm affinity estimate (log intensity, higher = more binding, comparable within an allelic series). Further, the binding signal was 10.9 upbm affinity estimate (log intensity, higher = more binding, comparable within an allelic series) with HOXA2 [15]; 11.7 upbm affinity estimate (log intensity, higher = more binding, comparable within an allelic series) in the assay with HOXA4 [16]; 12.6 upbm affinity estimate (log intensity, higher = more binding, comparable within an allelic series) in the assay with HOXA2 [17]; 13.1 upbm affinity estimate (log intensity, higher = more binding, comparable within an allelic series) in the assay with VAX1 [18].
On to CGTGCCTC, for which the binding signal in the assay with HOXB4 [1] is 7.37 upbm affinity estimate (log intensity, higher = more binding, comparable within an allelic series); with HOXB6 [19], 8.93 upbm affinity estimate (log intensity, higher = more binding, comparable within an allelic series); with HOXB4 [6], 7.39 upbm affinity estimate (log intensity, higher = more binding, comparable within an allelic series); in the assay with HOXB6 [20] it was 8.84 upbm affinity estimate (log intensity, higher = more binding, comparable within an allelic series).
Regarding CCTGACCC, the binding signal with HOXB4 [1] was 7.93 upbm affinity estimate (log intensity, higher = more binding, comparable within an allelic series); with HOXB4 [6], 7.87 upbm affinity estimate (log intensity, higher = more binding, comparable within an allelic series).
For GCGCAGCC, the binding signal with HOXB4 [1] is 7.53 upbm affinity estimate (log intensity, higher = more binding, comparable within an allelic series); with HOXB4 [6], 7.57 upbm affinity estimate (log intensity, higher = more binding, comparable within an allelic series).
For the sequence CTAATGAG, the binding signal with HOXB4 [1] was 13 upbm affinity estimate (log intensity, higher = more binding, comparable within an allelic series); with VENTX [2], 11.9 upbm affinity estimate (log intensity, higher = more binding, comparable within an allelic series); with HOXA4 [8] it was 10.5 upbm affinity estimate (log intensity, higher = more binding, comparable within an allelic series); with VENTX [3], 12.6 upbm affinity estimate (log intensity, higher = more binding, comparable within an allelic series); in the assay with VENTX [5] it was 12 upbm affinity estimate (log intensity, higher = more binding, comparable within an allelic series); with HOXA2 [9], 13.3 upbm affinity estimate (log intensity, higher = more binding, comparable within an allelic series). Moreover, the binding signal with HOXA4 [10] was 11.8 upbm affinity estimate (log intensity, higher = more binding, comparable within an allelic series); in the assay with HOXB4 [6], 13.6 upbm affinity estimate (log intensity, higher = more binding, comparable within an allelic series); in the assay with HOXA2 [11], 13.6 upbm affinity estimate (log intensity, higher = more binding, comparable within an allelic series); with HOXA4 [12] it was 13.8 upbm affinity estimate (log intensity, higher = more binding, comparable within an allelic series); with VAX1 [13], 13.6 upbm affinity estimate (log intensity, higher = more binding, comparable within an allelic series); with VAX1 [14] it was 13.3 upbm affinity estimate (log intensity, higher = more binding, comparable within an allelic series). For the same sequence, the binding signal with HOXA2 [15] is 10.6 upbm affinity estimate (log intensity, higher = more binding, comparable within an allelic series); with HOXA4 [16] it was 11.6 upbm affinity estimate (log intensity, higher = more binding, comparable within an allelic series); in the assay with HOXA2 [17], 12.8 upbm affinity estimate (log intensity, higher = more binding, comparable within an allelic series); with VAX1 [18], 13.4 upbm affinity estimate (log intensity, higher = more binding, comparable within an allelic series).
With ACTAATGA, the binding signal is 13.4 upbm affinity estimate (log intensity, higher = more binding, comparable within an allelic series) with HOXB4 [1]; 12.1 upbm affinity estimate (log intensity, higher = more binding, comparable within an allelic series) with VENTX [2]; 10.8 upbm affinity estimate (log intensity, higher = more binding, comparable within an allelic series) with HOXA4 [8]; 12.7 upbm affinity estimate (log intensity, higher = more binding, comparable within an allelic series) with VENTX [3]; 12 upbm affinity estimate (log intensity, higher = more binding, comparable within an allelic series) with VENTX [5]; 13.3 upbm affinity estimate (log intensity, higher = more binding, comparable within an allelic series) in the assay with HOXA2 [9]. The binding signal was 12.2 upbm affinity estimate (log intensity, higher = more binding, comparable within an allelic series) with HOXA4 [10]; 14 upbm affinity estimate (log intensity, higher = more binding, comparable within an allelic series) with HOXB4 [6]; 13.6 upbm affinity estimate (log intensity, higher = more binding, comparable within an allelic series) with HOXA2 [11]; 14.1 upbm affinity estimate (log intensity, higher = more binding, comparable within an allelic series) with HOXA4 [12]; 13.5 upbm affinity estimate (log intensity, higher = more binding, comparable within an allelic series) with VAX1 [13]; 13.3 upbm affinity estimate (log intensity, higher = more binding, comparable within an allelic series) in the assay with VAX1 [14]. Further, the binding signal was 10.9 upbm affinity estimate (log intensity, higher = more binding, comparable within an allelic series) with HOXA2 [15]; 12.3 upbm affinity estimate (log intensity, higher = more binding, comparable within an allelic series) in the assay with HOXA4 [16]; 12.9 upbm affinity estimate (log intensity, higher = more binding, comparable within an allelic series) with HOXA2 [17]; 13.3 upbm affinity estimate (log intensity, higher = more binding, comparable within an allelic series) with VAX1 [18].
Take CGGTTCCC: the binding signal with HOXB4 [1] is 7.65 upbm affinity estimate (log intensity, higher = more binding, comparable within an allelic series); with HOXB4 [6] it was 7.57 upbm affinity estimate (log intensity, higher = more binding, comparable within an allelic series).
In the case of ATTAATCG, the binding signal with HOXB4 [1] was 13 upbm affinity estimate (log intensity, higher = more binding, comparable within an allelic series); with VENTX [2], 11.6 upbm affinity estimate (log intensity, higher = more binding, comparable within an allelic series); in the assay with HOXA4 [8] it was 10.5 upbm affinity estimate (log intensity, higher = more binding, comparable within an allelic series); in the assay with VENTX [3], 12.5 upbm affinity estimate (log intensity, higher = more binding, comparable within an allelic series); in the assay with VENTX [5] it was 11.4 upbm affinity estimate (log intensity, higher = more binding, comparable within an allelic series); with HOXA4 [10], 11.9 upbm affinity estimate (log intensity, higher = more binding, comparable within an allelic series). In addition, the binding signal with HOXB4 [6] is 13.7 upbm affinity estimate (log intensity, higher = more binding, comparable within an allelic series); in the assay with HOXA4 [12], 13.6 upbm affinity estimate (log intensity, higher = more binding, comparable within an allelic series); with HOXA4 [16], 11.2 upbm affinity estimate (log intensity, higher = more binding, comparable within an allelic series).
Consider ATCATTAG, for which the binding signal is 13.5 upbm affinity estimate (log intensity, higher = more binding, comparable within an allelic series) with HOXB4 [1]; 11.7 upbm affinity estimate (log intensity, higher = more binding, comparable within an allelic series) with VENTX [2]; 10.6 upbm affinity estimate (log intensity, higher = more binding, comparable within an allelic series) with HOXA4 [8]; 12.5 upbm affinity estimate (log intensity, higher = more binding, comparable within an allelic series) in the assay with VENTX [3]; 11.8 upbm affinity estimate (log intensity, higher = more binding, comparable within an allelic series) with VENTX [5]; 12.9 upbm affinity estimate (log intensity, higher = more binding, comparable within an allelic series) with HOXA2 [9]. Further, the binding signal in the assay with HOXA4 [10] is 12.3 upbm affinity estimate (log intensity, higher = more binding, comparable within an allelic series); with HOXB4 [6], 14.2 upbm affinity estimate (log intensity, higher = more binding, comparable within an allelic series); with HOXA2 [11], 13.6 upbm affinity estimate (log intensity, higher = more binding, comparable within an allelic series); with HOXA4 [12], 14.1 upbm affinity estimate (log intensity, higher = more binding, comparable within an allelic series); with VAX1 [13], 13.2 upbm affinity estimate (log intensity, higher = more binding, comparable within an allelic series); in the assay with VAX1 [14] it was 13.1 upbm affinity estimate (log intensity, higher = more binding, comparable within an allelic series). For the same sequence, the binding signal in the assay with HOXA2 [15] was 10.9 upbm affinity estimate (log intensity, higher = more binding, comparable within an allelic series); with HOXA4 [16], 12 upbm affinity estimate (log intensity, higher = more binding, comparable within an allelic series); with HOXA2 [17], 12.7 upbm affinity estimate (log intensity, higher = more binding, comparable within an allelic series); with VAX1 [18] it was 13.1 upbm affinity estimate (log intensity, higher = more binding, comparable within an allelic series).
